Results taken from PubChem BioAssay (NCI).
This is part of a sample that, as a whole, favours compounds with a hit. Of some 83,000 tested, about 20% had one in any assay.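 Percent growth is the endpoint: 0 to 100 indicates growth inhibition (40 means 60% inhibition), 0 means no net growth, and negative values indicate cell death.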 A number with no mark means an inactive call. Calls of active or inactive are those of the source. The calls were made as follows: active = growth percent below 10; inactive = the rest.

How the values were obtained:
Test in all cases: NCI-60 one-dose screen, 48 h (100 = growth as untreated, 0 = no growth, -100 = all killed)
SNB-75 CNS = conditions: 10 µM unless noted
SNB-19 CNS = conditions: 10 µM unless noted
U251 CNS = conditions: 10 µM unless noted
PC-3 prostate = conditions: 10 µM unless noted
SK-MEL-5 melanoma = conditions: 10 µM unless noted
UACC-62 melanoma = conditions: 10 µM unless noted
LOX IMVI melanoma = conditions: 10 µM unless noted
SK-MEL-28 melanoma = conditions: 10 µM
SK-MEL-2 melanoma = conditions: 10 µM unless noted
EKVX NSCLC = conditions: 10 µM unless noted
SN12C renal = conditions: 10 µM unless noted
UO-31 renal = conditions: 10 µM unless noted
TK-10 renal = conditions: 10 µM unless noted
CAKI-1 renal = conditions: 10 µM unless noted
A498 renal = conditions: 10 µM unless noted
CCRF-CEM leukemia = conditions: 10 µM unless noted
MOLT-4 leukemia = conditions: 10 µM unless noted
SR leukemia = conditions: 10 µM unless noted
HT29 colon = conditions: 10 µM unless noted
ACHN renal = conditions: 10 µM unless noted

Row | SMILES | growth (SNB-75 CNS) | growth (SNB-19 CNS) [%] | growth (U251 CNS) | growth (PC-3 prostate) | growth (SK-MEL-5 melanoma) | growth (UACC-62 melanoma) | growth (LOX IMVI melanoma) | growth (SK-MEL-28 melanoma) | growth (SK-MEL-2 melanoma) | growth (EKVX NSCLC) | growth (SN12C renal) | growth (UO-31 renal) | growth (TK-10 renal) | growth (CAKI-1 renal) | growth (A498 renal) | growth (CCRF-CEM leukemia) | growth (MOLT-4 leukemia) | growth (SR leukemia) | growth (HT29 colon) | growth (ACHN renal)
1 | CC(C)[C@H](NC(=O)Cn1cc(C(=O)O)nn1)C(=O)O | 104% | 105 | 100% | 94.1% | 98.6% | 103% | 104% | 111% | 127% | 93.8% | 95.7% | 88.7% | 115% | 89.4% | 90.6% | 113% | 96.7% | 101% | – | –
2 | CN1C(=O)N(C)C2C1NN=c1s/c(=C\c3ccc(Cl)cc3Cl)c(=O)n12 (stereo unspecified) | – | 26.5 | 27.5% | 20% | – | 30% | 19.7% | 58.7% | 57% | 50.1% | 30.9% | 47.3% | 83.7% | 40.9% | – | 15% | 13.1% | 4.89% (active) | 15% | 29%
3 | NC(CCc1nc2ccccc2c(=O)[nH]1)C(=O)O (stereo unspecified) | – | 98.3 | 96.6% | 102% | – | 100% | 102% | 110% | 102% | 99.7% | 96.6% | 86.7% | 102% | 87.5% | – | 103% | 103% | 96.8% | 104% | 113%
4 | O=C(CN1C=NC2C(N3CCOCC3)=NC=NC21)c1ccc(Br)cc1 (stereo unspecified) | – | 97.2 | 99.8% | 95.5% | – | 93.1% | 97.3% | 111% | 94.4% | 97.6% | 98.3% | 78.6% | 117% | 85.4% | – | 105% | 105% | 104% | 107% | 103%
5 | CCN1C(=O)N(c2ccccc2)C2Nn3c(s/c(=C4\C(=O)N(C(C)C)c5ccccc54)c3=O)=NC21 (stereo unspecified) | – | – | 104% | 106% | – | 97.5% | 100% | 118% | 102% | 97.8% | 102% | 79.9% | 122% | 86.9% | – | 103% | 107% | 108% | 105% | 108%
6 | CS(=O)(=O)Nc1ccc(C(=O)NC(C(=O)NO)c2ccc(-c3cccc(F)c3)cc2)cc1 (stereo unspecified) | 24.8% | – | – | 86.9% | 48% | 79% | 44.8% | 91.8% | 73.6% | 97.4% | 75.3% | 19.3% | 30.3% | 49.9% | 95.6% | 95.1% | 103% | 78.8% | 53.2% | 58.7%
7 | CC1=NCC2NC(=O)NC(C)=C12 (stereo unspecified) | – | 98.9 | 103% | 93.9% | – | 95.2% | 101% | 114% | 101% | 100% | 99.2% | 83.6% | 95.9% | 92.8% | – | 99.7% | 107% | 104% | 108% | 109%
8 | S=C1NC2(c3ccccc3)CCC(=S)N2c2ccccc21 (stereo unspecified) | – | 97.6 | 95% | 96.7% | – | 92% | 99.7% | 114% | 97.1% | 100% | 96.8% | 86.2% | 124% | 78.7% | – | 101% | 97.5% | 92.9% | 105% | 108%
9 | CC(C)Cn1c2c(c(=S)[nH]c1=O)CCC2 | – | 97.6 | 102% | 104% | – | 96.1% | 101% | 118% | 98.2% | 102% | 97.6% | 86% | 102% | 89.1% | – | 99.3% | 108% | 106% | 111% | 103%
10 | O=C(N=Nc1c(O)[nH]c2ccccc12)c1oc2ccccc2c1CN1CCN(c2ccccc2)CC1 | – | 18.6 | -22.2% (active) | -22.2% (active) | – | 4.02% (active) | 2.72% (active) | -31.8% (active) | 72.9% | 4.35% (active) | 11.5% | -52.2% (active) | -45.1% (active) | 32.9% | – | 19.7% | 30.7% | 1.67% (active) | 15.8% | -85.2% (active)
11 | COc1ccc(/C=c2\sc3n(c2=O)NC2C(N=3)N(C)C(=O)N2C)cc1 (stereo unspecified) | – | 94.1 | 101% | 95.6% | – | 89.1% | 92.8% | 104% | 103% | 98.4% | 101% | 77.6% | 112% | 85% | – | 95.7% | 102% | 86.8% | 103% | 105%
12 | Cc1nn(-c2nc3ccccc3[nH]2)c2c1C(c1ccc(OCC(N)=O)cc1)CC(=O)N2 (stereo unspecified) | 92.3% | – | 110% | 97.4% | – | 97.8% | 109% | 105% | 107% | 96.9% | 101% | 81.9% | 114% | 89.5% | 79.1% | 22.5% | -20.1% (active) | 117% | 109% | 102%
13 | CCCSC1=NC2C(N(CC)C(=O)N2CC)N1/N=C/C=C/c1ccccc1[N+](=O)[O-] (stereo unspecified) | – | 29.6 | 21.7% | 24.9% | – | 36.6% | 37.7% | 63.5% | 48.6% | 53.6% | 40.6% | 44% | 85.1% | 44.1% | – | 16% | 18.6% | 9.32% (active) | 9.1% (active) | 41.5%
14 | CN1C(=O)N(C)C2Nn3c(s/c(=C\c4ccc(Cl)cc4Cl)c3=O)=NC21 (stereo unspecified) | – | 64 | 61.4% | 38.9% | – | 47.1% | 58.3% | 62.1% | 89.2% | 65.1% | 75.6% | 62% | 117% | 48.4% | – | 49% | 64.1% | 35.9% | 37% | 56.6%
15 | CN1C(=O)N(C)C2C1NN=c1s/c(=C\c3c[nH]c4ccccc34)c(=O)n12 (stereo unspecified) | – | 27.3 | 14.5% | 23.4% | – | 38.3% | 22.3% | – | 52.5% | 51.7% | 35.4% | 48% | 86.4% | 81.7% | – | 16.2% | 14.9% | 8.78% (active) | 11.3% | –
16 | COC(=O)C1=Nc2ccc(F)cc2/C1=C/c1sc(=S)[nH]c1O | 11.6% | – | 8.56% (active) | – | -41% (active) | 53.6% | 13% | 59.4% | 39.5% | 36.8% | 27.3% | 14.7% | 56% | 20% | 25.7% | 11.9% | 13.7% | 22.3% | 8.16% (active) | 25.1%
17 | C=C[C@@H]1CCC/C=C/[C@@H]2C[C@H](O)C[C@H]2[C@H](O)/C=C/C(=O)O1 | 33.8% | 33.4 | 25.3% | 30.3% | -90.1% (active) | 22.1% | -63.6% (active) | 6.18% (active) | -1.5% (active) | 16.9% | 13.3% | 6.14% (active) | 15.5% | 10.4% | -17.9% (active) | 12.6% | -9.66% (active) | -15.1% (active) | – | –
18 | O=C1N=c2ccccc2=C1c1sc(=Nc2ccccc2)n(Nc2ccccc2)c1O | – | 101 | 97.5% | 97.3% | – | 92.1% | 100% | 112% | 103% | 94.2% | 106% | 81.4% | 138% | 37.2% | – | 103% | 99.3% | 99.2% | 112% | 109%
19 | COC(=O)/C(CCC=C(C)C)=C1\[C@@H](OC(C)=O)C[C@@]2(C)[C@H]1CC(=O)N[C@H]1[C@@]3(C)CCNC(=O)[C@@H](C)[C@@H]3CC[C@@]12C | 96.2% | – | 102% | 97.8% | – | 96.3% | 97.9% | 106% | 106% | 98% | 98.9% | 81.9% | 99.5% | 95.5% | 109% | 104% | 99.5% | 103% | 102% | 101%
20 | CCCN1C(=O)N(CCC)C2C1NN=c1s/c(=C3\C(=O)N(C(C)C)c4ccccc43)c(=O)n12 (stereo unspecified) | – | 47.9 | 48.4% | 35.8% | – | 31.5% | 41.1% | 60.7% | 49.4% | 51% | 65.9% | 30.9% | 78.9% | 31.7% | – | 45.8% | 46.3% | 7.97% (active) | 18.8% | 23.4%
21 | CN1C(=O)N(C)C2(c3ccccc3)n3c(s/c(=C\c4ccccc4)c3=O)=NNC12c1ccccc1 (stereo unspecified) | – | 98 | 96.4% | 74.2% | – | 81.2% | 86.2% | 101% | 99.7% | 76.1% | 91.3% | 74.9% | 116% | 84.5% | – | 92.2% | 83% | 71.9% | 95.5% | 95%
22 | C=CCN1C(=O)/C(=c2\sc3n(c2=O)NC2C(N=3)N(CC)C(=O)N2CC)c2ccccc21 (stereo unspecified) | – | 44.5 | 45.8% | 30.5% | – | 35.5% | 47.7% | – | 65.9% | 49.2% | 56.7% | 56% | 101% | 42.3% | – | 24.4% | 36.4% | 21.1% | 19.9% | 52.9%
23 | CCN1C(=O)N(CC)C2C1NN=c1s/c(=C3\C(=O)N(CC(C)(C)C)c4ccccc43)c(=O)n12 (stereo unspecified) | – | 33.1 | 21% | 20.8% | – | 36.1% | 38.7% | 64% | 53.6% | 49.6% | 32.6% | 38.9% | 84.3% | 38.5% | – | 10.2% | 16.3% | 6.48% (active) | 6.57% (active) | 40.7%
24 | CC[C@@H](C)[C@H](NC(=O)Cn1cc(CNC(=O)[C@@H](NC(=O)OCc2ccccc2)C(C)C)nn1)C(=O)O | 101% | 106 | 104% | 97.2% | 102% | 100% | 99.7% | 113% | 110% | 100% | 97.1% | 95.1% | 112% | 88.4% | 98.9% | 106% | 109% | 101% | – | –
25 | COc1ccc(S(=O)(=O)N(Cc2ccc3c(n2)C=CC(C)(C)O3)C2CCC2)cc1OC | -12.5% (active) | – | 0.365% (active) | -3.05% (active) | – | -14.7% (active) | -40.6% (active) | -18.8% (active) | -37.5% (active) | -22.5% (active) | 6.9% (active) | -10.2% (active) | -8.7% (active) | -28.2% (active) | -25.4% (active) | -19% (active) | -14.3% (active) | -40% (active) | 3.8% (active) | 13.4%
26 | O=C(CN1C=NC2C(N3CCOCC3)=NC=NC21)c1cccc2ccccc12 (stereo unspecified) | – | 96.7 | 101% | 85.2% | – | 85.5% | 91.9% | 109% | 99% | 86.5% | 95.5% | 71.6% | 130% | 73.1% | – | 104% | 93.3% | 85.1% | 111% | 97.8%
